Measured values taken from PubChem BioAssay (NCATS).
Records with an inconclusive call do not appear. The source made the active and inactive calls. The call rests on the fitted dose curve; in most records, active means well fitted curve in the direction sought with a large enough effect; inconclusive means small, poorly fitted or top-dose-only effect, or another doubt; inactive means no such curve, though single readings can be large; an effect the other way counts as inactive or inconclusive.

Tests used:
JEG-3 = test: Primary qHTS to identify gynecologic anti-cancer compounds using libraries of approved drugs and bioactive compounds (AID 1345084); details: Gynecologic cancer cell panel viability, ATPlite luminescence, 48 h; series mostly up to 57.5 µM; further: nearly all actives have a fitted effect of over 55% in size
Procedure, shortened: (§1)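 48 h compound exposure at 37 C, 5% CO2; five-point qHTS. ATPlite luminescence readout of cell ATP.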

OV90 = test: as above; details: Gynecologic cancer cell panel viability, ATPlite luminescence, 48 h; series mostly up to 57.5 µM
Procedure, shortened: as §1

PA-1 = test: as above; details: Gynecologic cancer cell panel viability, ATPlite luminescence, 48 h; series mostly up to 57.5 µM
Procedure, shortened: as §1

SKOV3 = test: as above; details: Gynecologic cancer cell panel viability, ATPlite luminescence, 48 h; series mostly up to 57.5 µM
Procedure, shortened: as §1

Tov-21-G = test: as above; details: Gynecologic cancer cell panel viability, ATPlite luminescence, 48 h; series mostly up to 57.5 µM
Procedure, shortened: as §1

Tov112D = test: as above; details: Gynecologic cancer cell panel viability, ATPlite luminescence, 48 h; series mostly up to 57.5 µM
Procedure, shortened: as §1

[1] = Drug repurposing screens with cells derived from glioblastoma tumor samples (AID 1345199); details: GBM patient neurospheres viability, ATP luminescence, 48 h; further: nearly all actives have a fitted effect of over 40% in size
Procedure, shortened: (§2)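 Primary testing used CD133+ neurospheres from four GBM patients, seven concentrations, 48 h exposure and ATP-based viability; confirmation added three slower-growing patient lines.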

astro = test: as above; details: viability, ATP luminescence, 48 h; series mostly up to 45.9 µM
Procedure, shortened: as §2
On the % scale 0 is the no-effect control and ±100 the full control effect; potency means the concentration at half of the fitted maximal effect.

O=C(Nc1cccc(C(F)(F)F)c1)Nc1cc(S(=O)(=O)NC2CC2)ccc1-c1ccsc1
inactive: Potency (JEG-3) | Potency (OV90) | Potency (PA-1) | Potency (SKOV3) | Potency (Tov-21-G) | Potency (Tov112D)

CN(C)c1ccc(-c2nc3ncc(Cl)c(N4CCN(CC(=O)Nc5nccs5)CC4)c3[nH]2)cc1
inactive: Potency (JEG-3) | Potency (OV90)

CCCCC[C@H](O)C=C[C@H]1[C@H](O)CC(=O)[C@H]1CC=CCCCC(=O)O
inactive: Potency (JEG-3) | Potency (OV90) | Potency (PA-1) | Potency (SKOV3) | Potency (Tov-21-G) | Potency (Tov112D)

CC(C)(OCc1nn(Cc2ccccc2)c2ccccc12)C(=O)O
inactive: Potency (JEG-3) | Potency (OV90) | Potency (PA-1) | Potency (Tov-21-G) | Potency (Tov112D)

COc1nc(C)cnc1NS(=O)(=O)c1cccnc1-c1ccc(-c2nnco2)cc1
inactive: Potency (JEG-3) | Potency (OV90) | Potency (PA-1) | Potency (Tov-21-G) | Potency (Tov112D)

C[C@@H]1C[C@H]2[C@@H]3CCC4=CC(=O)C=C[C@]4(C)[C@@]3(F)[C@@H](O)C[C@]2(C)[C@@]1(O)C(=O)CO
inactive: Potency (JEG-3) | Potency (OV90) | Potency (PA-1) | Potency (SKOV3) | Potency (Tov-21-G) | Potency (Tov112D)

NS(=O)(=O)c1ccc(Nc2nc(OCC3CCCCC3)c3[nH]cnc3n2)cc1
inactive: Potency (JEG-3) | Potency (OV90) | Potency (PA-1) | Potency (Tov112D)
active: Potency (Tov-21-G) 15.8 µM

COc1cc2ncnc(Nc3cc(Br)c(O)c(Br)c3)c2cc1OC
inactive: Potency (JEG-3) | Potency (OV90) | Potency (PA-1) | Potency (Tov-21-G) | Potency (Tov112D)

Cn1c(=O)c(-c2c(Cl)cccc2Cl)cc2cnc(Nc3cccc(C(=O)O)c3)nc21
inactive: Potency (JEG-3) | Potency (OV90) | Potency (PA-1) | Potency (Tov112D)

Cc1ccccc1C(C(=O)NC1CCCCC1)N(C(=O)CNc1ccc(C#N)cc1)c1cccc(F)c1 (stereo not drawn)
inactive: Potency (JEG-3) | Potency (OV90) | Potency (SKOV3) | Potency (Tov-21-G) | Potency (Tov112D)

CN(C)CCN(Cc1ccc(Cl)cc1)c1ccccn1
active: Potency ([1]; tumour line A) 10 µM
inactive: Potency (JEG-3) | Potency (OV90) | Potency (PA-1) | Potency (SKOV3) | Potency (Tov-21-G) | Potency (Tov112D) | activity, negative = cell killing ([1]; at 20 µM (top of the series), tumour line C) -14.6% | activity, negative = cell killing ([1]; at 21.2 µM (top of the series), tumour line B) -16.9% | Potency (astro)

CC(C)(C)c1nc(-c2cccc(NS(=O)(=O)c3c(F)cccc3F)c2F)c(-c2ccnc(N)n2)s1
inactive: Potency (JEG-3) | Potency (OV90) | Potency (PA-1) | Potency (Tov112D)

CCCCn1c(=O)n(Cc2ccccc2F)c(=O)c2[nH]c(Cc3ccc(NC(C)=O)cc3)nc21
inactive: Potency (JEG-3) | Potency (OV90) | Potency (PA-1) | Potency (Tov-21-G) | Potency (Tov112D)

CCN1CCC(n2cc(CNc3cc(Cl)c4ncc(C#N)c(Nc5ccc(F)c(Cl)c5)c4c3)nn2)CC1
inactive: Potency (JEG-3) | Potency (OV90) | Potency (PA-1) | Potency (Tov-21-G) | Potency (Tov112D)

CNC(=O)c1c(-c2ccc(F)cc2)oc2cc(N(CCO)S(C)(=O)=O)c(C3CC3)cc12
inactive: Potency (JEG-3) | Potency (OV90) | Potency (PA-1) | Potency (SKOV3) | Potency (Tov-21-G) | Potency (Tov112D)

c1ccc(CNc2nc(N3CCOc4ccccc43)nc3c2CCCC3)cc1
inactive: Potency (JEG-3) | Potency (OV90) | Potency (PA-1) | Potency (SKOV3) | Potency (Tov-21-G) | Potency (Tov112D)

COC(=O)N1CCN(Cc2cccc(NC(=O)Nc3ccc(C)nc3)c2F)CC1
inactive: Potency (JEG-3) | Potency (OV90) | Potency (PA-1) | Potency (Tov-21-G) | Potency (Tov112D)

CN1CCN(c2cccc(Nc3nc4c(-c5ccc(S(C)(=O)=O)cc5)cccn4n3)c2)CC1
inactive: Potency (JEG-3) | Potency (OV90) | Potency (PA-1) | Potency (Tov112D)
active: Potency (SKOV3) 2.82 µM

Cc1ccccc1-n1c(Cn2nc(-c3cccc(O)c3)c3c(N)ncnc32)nc2cccc(C)c2c1=O
inactive: Potency (JEG-3) | Potency (OV90) | Potency (PA-1) | Potency (SKOV3) | Potency (Tov-21-G) | Potency (Tov112D)

CN(C)c1nc(Cc2ccc(NC(=O)c3ccc(C(F)(F)F)cc3)cc2)nc(N(C)C)c1CC(=O)O
inactive: Potency (JEG-3) | Potency (OV90) | Potency (PA-1) | Potency (Tov-21-G) | Potency (Tov112D)

C[C@@H](NC(=O)c1ncnc(N)c1Cl)c1ncc(C(=O)Nc2cc(C(F)(F)F)c(Cl)cn2)s1
active: Potency (OV90) 10 µM
inactive: Potency (JEG-3) | Potency (PA-1) | Potency (Tov112D)

C[C@@]1(c2cc(-c3cncnc3)c(F)cc2F)CCSC(N)=N1
inactive: Potency (JEG-3) | Potency (OV90) | Potency (PA-1) | Potency (SKOV3) | Potency (Tov-21-G) | Potency (Tov112D)

c1cc(OCCN2CCCCC2)cc(-c2n[nH]c3ccc(-c4ncn[nH]4)cc23)c1
inactive: Potency (JEG-3) | Potency (OV90) | Potency (PA-1) | Potency (Tov-21-G) | Potency (Tov112D)

Cc1ccc2c(c1)C(=O)[C@]1(O)CCN(c3ccccc3)C1=N2
inactive: Potency (JEG-3) | Potency (OV90) | Potency (PA-1) | Potency (SKOV3) | Potency (Tov112D)

Cc1cnc(Nc2cccc(CN3CCOCC3)c2)nc1Nc1cccc(S(=O)(=O)NC(C)(C)C)c1
active: Potency (SKOV3) 0.794 µM
inactive: Potency (JEG-3) | Potency (OV90)

CCc1cccc(CC)c1NC(=O)N1Cc2[nH]nc(NC(=O)c3ccc(N4CCN(C)CC4)cc3)c2C1
active: Potency (Tov-21-G) 12.6 µM
inactive: Potency (JEG-3) | Potency (OV90) | Potency (SKOV3)
